Data: PubChem BioAssay AID1159580 (chemical genetic matrix, 2015)
Where “and” joins values, the source holds several entries; their conditions need not be identical. Equal entries are not always repeated. The campaign covered roughly 5,500 compounds. About 2,000 (36%) were called active. Another 18% or so got no clear call; they are omitted. No stated cut-off is given here; in the data, active means normalized growth mostly below about 0.91 (no sharp cut-off); inconclusive means no clear call, values can overlap the other calls; inactive means mostly above about 0.92. The list shows a part of the results.

Assay: chemical genetic growth profiling, strain panel (AID 1159580);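 further: tested at 20 µM; growth read once vehicle control cultures reached saturation at 30 °C; 1 = growth at the plate median or of vehicle wells; lower values mean less growth of the strain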
Details: S. cerevisiae deletion strains, growth OD

Measured: normalized growth

NCC(CC(=O)O)c1ccc(Cl)cc1 (configuration not stated)
inactive: locus YAL013W, strain DEP1, hits give low values 1.02 | locus YAL021C, strain ccr4, hits give low values 0.99 | locus YAL026C, strain drs2, hits give low values 0.997 | locus YAL030W, strain snc1, hits give low values 1 | locus YAL040C, strain CLN3, hits give low values 1.03 | locus YBL061C, strain skt5, hits give low values 1 | locus YBR009C, strain hhf1, hits give low values 0.968 | locus YBR021W, strain FUR4, hits give low values 1.04 | locus YBR023C, strain chs3, hits give low values 0.997 | locus YBR171W, strain sec66, hits give low values 1.01 | locus YBR229C, strain ROT2, hits give low values 1.01 | locus YBR231C, strain swc5, hits give low values 1.01 | locus YBR279W, strain paf1, hits give low values 0.994 | locus YCL011C, strain gbp2, hits give low values 0.992 | locus YCL016C, strain dcc1, hits give low values 0.976 | locus YCL029C, strain bik1, hits give low values 0.993 | locus YCL061C, strain MRC1 (second series), hits give low values 0.981 | locus YCL069W, strain vba3, hits give low values 0.994 | locus YCR088W, strain abp1, hits give low values 1 | locus YDL005C, strain med2, hits give low values 1 | locus YDL035C, strain GPR1, hits give low values 1.05 | locus YDL040C, strain nat1, hits give low values 0.995 | locus YDL074C, strain BRE1, hits give low values 1.03 | locus YDL101C, strain DUN1, hits give low values 1.01 | locus YDL185W, strain tfp1, hits give low values 0.993 | locus YDL192W, strain arf1, hits give low values 0.991 | locus YDR001C, strain nth1, hits give low values 0.995 | locus YDR069C, strain doa4, hits give low values 1.02 | locus YDR101C, strain arx1, hits give low values 0.979 | locus YDR137W, strain rgp1, hits give low values 0.98 | locus YDR150W, strain NUM1, hits give low values 1.01 | locus YDR159W, strain sac3, hits give low values 0.945 | locus YDR162C, strain NBP2, hits give low values 1.04 | locus YDR195W, strain ref2 0.995 | locus YDR297W, strain sur2, hits give low values 1.01 | locus YDR318W, strain mcm21, hits give low values 0.993 | locus YDR334W, strain swr1, hits give low values 1 | locus YDR335W, strain msn5, hits give low values 1 | locus YDR388W, hits give low values 0.99 | locus YDR392W, strain spt3, hits give low values 0.928 | locus YDR502C, strain sam2, hits give low values 0.991 | locus YEL003W, strain gim4, hits give low values 0.996 | locus YEL037C, strain rad23, hits give low values 0.998 | locus YEL061C, strain CIN8 (second series), hits give low values 1.01 | locus YEL061C, strain CIN8, hits give low values 1.01 | locus YER002W, strain NOP16, hits give low values 0.992 | locus YER015W, strain faa2, hits give low values 1 | locus YER016W, strain bim1, hits give low values 0.975 | locus YER110C, hits give low values 0.978 | locus YER111C, strain swi4, hits give low values 0.989 | locus YER155C, strain BEM2 (second series), hits give low values 1.02 | locus YER155C, strain BEM2, hits give low values 1.02 | locus YER167W, strain BCK2, hits give low values 1.02 | locus YFR010W, strain ubp6, hits give low values 1.01 | locus YGL078C, strain dbp3, hits give low values 0.984 | locus YGL086W, strain mad1, hits give low values 0.988 | locus YGL167C, strain pmr1, hits give low values 0.99 | locus YGL173C, strain kem1, hits give low values 1 | locus YGL227W, strain vid30, hits give low values 1 | locus YGL240W, strain doc1, hits give low values 1.03 | locus YGL248W, strain PDE1, hits give low values 1.02 | locus YGL253W, strain hxk2, hits give low values 0.966 | locus YGR078C, strain PAC10, hits give low values 1.01 | locus YGR135W, strain pre9, hits give low values 0.987 | locus YGR229C, strain SMI1, hits give low values 0.955 | locus YGR252W, strain gcn5, hits give low values 0.966 | locus YHR013C, strain ard1, hits give low values 0.982 | locus YHR027C, strain rpn1, hits give low values 0.98 | locus YHR030C, strain SLT2, hits give low values 1.01 and 1.05 | locus YHR079C, strain IRE1 (second series), hits give low values 0.984 | locus YHR079C, strain IRE1, hits give low values 1.06 | locus YHR094C, strain hxt1, hits give low values 0.985 | locus YHR129C, strain ARP1, hits give low values 1.01 | locus YHR142W, strain chs7, hits give low values 0.958 | locus YHR200W, strain rpn10, hits give low values 0.987 | locus YIL066C, strain RNR3, hits give low values 1.04 | locus YIL073C, strain SPO22, hits give low values 0.986 | locus YIL125W, strain kgd1, hits give low values 0.977 | locus YIR030C, strain dcg1, hits give low values 1 | locus YJL092W, strain hpr5, hits give low values 1.01 | locus YJL095W, strain BCK1 (second series), hits give low values 1 | locus YJL095W, strain BCK1, hits give low values 1.01 and 1.06 | locus YJL115W, strain asf1, hits give low values 1.02 | locus YJL129C, strain trk1, hits give low values 1 | locus YJL134W, strain LCB3, hits give low values 1.01 | locus YJL154C, strain vps35, hits give low values 0.991 | locus YJL164C, strain tpk1, hits give low values 0.975 | locus YJL166W, strain qcr8, hits give low values 1.01 | locus YJL168C, strain set2, hits give low values 0.994 | locus YJL187C, strain SWE1 (second series), hits give low values 1.01 | locus YJR043C, strain POL32, hits give low values 1.03 | locus YJR066W, strain TOR1, hits give low values 0.996
